Experiment in all cases: yeast three-hybrid, YBZ-1, SC-Leu-His + 0.5 mM 3-AT, 4 days
Holding throughout (details): tags: N-Gal4 AD-HA kept; label: inside an RPR1-promoter hybrid RNA with tandem MS2 sites; ssRNA

The target of one test is PUM1 PUF domain R4-FNC (Homo sapiens, UniProt Q14671 828-1176, N971F;H972N;Q975C). Put shortly:
(§1)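 Sequencing with Illumina followed PCR amplification of the repeat regions from transformants grown four days on SC-Leu (input) or SC-Leu-His + 0.5 mM 3-AT (selection). The transformants were strain YBZ-1 with a LexA–MS2 coat fusion and a HIS3 reporter, carrying Pumilio-1 PUF domain libraries and matching RNA elements. The interaction score is the log change in variant frequency from input to selection, computed in log2 with a pseudocount of 1 for absent variants.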

The next test deals with PUM1 PUF domain R4-PFL (Homo sapiens, UniProt Q14671 828-1176, N971P;H972F;Q975L). Put shortly:
as §1

In the next test the target is PUM1 PUF domain R4-SHS (Homo sapiens, UniProt Q14671 828-1176, N971S;Q975S). Put shortly:
as §1

In the next test the target is PUM1 PUF domain R7-ARR (Homo sapiens, UniProt Q14671 828-1176, S1079A;N1080R;E1083R). Summed up: as §1
In another test the target is PUM1 PUF domain R7-EPG (Homo sapiens, UniProt Q14671 828-1176, S1079E;N1080P;E1083G). Put shortly: as §1
The target of another test is T1, PUM1 PUF domain R6-GWE (Homo sapiens, UniProt Q14671 828-1176, N1043G;Y1044W;Q1047E).
T1 sequence: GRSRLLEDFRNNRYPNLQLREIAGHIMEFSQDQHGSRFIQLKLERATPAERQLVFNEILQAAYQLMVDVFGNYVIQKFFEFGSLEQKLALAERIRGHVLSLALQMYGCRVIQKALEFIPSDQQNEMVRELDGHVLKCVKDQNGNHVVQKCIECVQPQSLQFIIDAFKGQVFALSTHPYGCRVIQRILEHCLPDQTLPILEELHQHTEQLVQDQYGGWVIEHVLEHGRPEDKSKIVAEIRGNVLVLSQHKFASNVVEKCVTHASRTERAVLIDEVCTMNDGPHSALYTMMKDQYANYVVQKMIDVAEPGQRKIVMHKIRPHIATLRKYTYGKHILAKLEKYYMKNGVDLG
Put shortly: as §1

Another test deals with PUM1 PUF domain R3-SAE (Homo sapiens, UniProt Q14671 828-1176, C935S;R936A;Q939E). Put shortly:
as §1

Another test addresses PUM1 PUF domain R2-DWC (Homo sapiens, UniProt Q14671 828-1176, N899D;Y900W;Q903C). Summed up: as §1
The target in another test is PUM1 PUF domain R8-RFY (Homo sapiens, UniProt Q14671 828-1176, N1122R;Y1123F;Q1126Y). Summed up:
as §1

For a further test, the target named is T2, PUM1 PUF domain R6-IFC (Homo sapiens, UniProt Q14671 828-1176, N1043I;Y1044F;Q1047C).
T2 sequence: T1 sequence with G216I, W217F, E220C
Put shortly:
as §1

Numbering of substitutions follows the chain as printed.

For the sequence “GGCUAGAACUAGUGGAUCCCCCGGCGCCCGGCGGCUCGAGCCCGGGUAAGUGUAUAUAGUCUGCAUGCCGCCGGGCGCCAUGCCUGCAGGUCGACUCUAGAAAACAUG”, the binding signal with PUM1 PUF domain R4-FNC was 3.02 log2 enrichment (interaction score); with PUM1 PUF domain R4-PFL it was 4.21 log2 enrichment (interaction score); in the test with PUM1 PUF domain R4-SHS it was 6.15 log2 enrichment (interaction score).

“GGCUAGAACUAGUGGAUCCCCCGGCGCCCGGCGGCUCGAGCCCGGGUAAGUCUAAAUAGUCUGCAUGCCGCCGGGCGCCAUGCCUGCAGGUCGACUCUAGAAAACAUG”: the binding signal in the test with PUM1 PUF domain R7-ARR is 3.14 log2 enrichment (interaction score).

On to “GGCUAGAACUAGUGGAUCCCCCGGCGCCCGGCGGCUCGAGCCCGGGUAAGUUUAAAUAGUCUGCAUGCCGCCGGGCGCCAUGCCUGCAGGUCGACUCUAGAAAACAUG”, for which the binding signal with PUM1 PUF domain R7-ARR and with PUM1 PUF domain R7-EPG was 3.69 log2 enrichment (interaction score) in each case.

Turning to “GGCUAGAACUAGUGGAUCCCCCGGCGCCCGGCGGCUCGAGCCCGGGUAAGUGGAAAUAGUCUGCAUGCCGCCGGGCGCCAUGCCUGCAGGUCGACUCUAGAAAACAUG”, in the test with PUM1 PUF domain R6-GWE, the binding signal was 5.02 log2 enrichment (interaction score).

On to “GGCUAGAACUAGUGGAUCCCCCGGCGCCCGGCGGCUCGAGCCCGGGUAAGUGUAAGUAGUCUGCAUGCCGCCGGGCGCCAUGCCUGCAGGUCGACUCUAGAAAACAUG”, for which, in the test with PUM1 PUF domain R3-SAE, the binding signal is 4.99 log2 enrichment (interaction score).

Turning to “GGCUAGAACUAGUGGAUCCCCCGGCGCCCGGCGGCUCGAGCCCGGGUAAGUGUAAAAAGUCUGCAUGCCGCCGGGCGCCAUGCCUGCAGGUCGACUCUAGAAAACAUG”, the binding signal with PUM1 PUF domain R2-DWC is 7.69 log2 enrichment (interaction score).

For the sequence “GGCUAGAACUAGUGGAUCCCCCGGCGCCCGGCGGCUCGAGCCCGGGUAAGCGUAAAUAGUCUGCAUGCCGCCGGGCGCCAUGCCUGCAGGUCGACUCUAGAAAACAUG”, the binding signal with PUM1 PUF domain R8-RFY is 5.49 log2 enrichment (interaction score).

Consider “GGCUAGAACUAGUGGAUCCCCCGGCGCCCGGCGGCUCGAGCCCGGGUAAGUGAAAAUAGUCUGCAUGCCGCCGGGCGCCAUGCCUGCAGGUCGACUCUAGAAAACAUG”, for which the binding signal with PUM1 PUF domain R6-IFC is 5.44 log2 enrichment (interaction score).

For the origin of these results see article PMC8384837, “Expanding the binding specificity for RNA recognition by a PUF domain”.
